Source: PubChem BioAssay (NCI)
About 83,000 compounds went through this panel and 20% of them were active in at least one assay; those are over-represented in the sample as a whole.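 Results are percent growth after 48 hours of single-concentration exposure. 100 means growth as in untreated cells, lower positive values show inhibition; negative values down to -100 show cell death.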 Active and inactive are the calls of the source. The calls were made as follows: active = growth percent below 10; inactive = the rest.

What was measured:
Assay in all cases: NCI-60 one-dose screen, 48 h (100 = growth as untreated, 0 = no growth, -100 = all killed)
Details in all cases: 10 µM unless noted
SR leukemia = system: SR leukemia
RPMI-8226 leukemia = system: RPMI-8226 leukemia
OVCAR-8 ovarian = system: OVCAR-8 ovarian
OVCAR-5 ovarian = system: OVCAR-5 ovarian
OVCAR-4 ovarian = system: OVCAR-4 ovarian
SK-OV-3 ovarian = system: SK-OV-3 ovarian
IGROV1 ovarian = system: IGROV1 ovarian
HS 578T breast = system: HS 578T breast
NCI/ADR-RES ovarian = system: NCI/ADR-RES ovarian

Measured: growth

CC(C)C(/C=C/c1[nH]ncc1-c1cc(Cl)ccc1O)N1CCOCC1 (stereo unspecified)
inactive: SR leukemia 87.9% | RPMI-8226 leukemia 94.5% | OVCAR-8 ovarian 91.9% | OVCAR-5 ovarian 99.4% | OVCAR-4 ovarian 94.3% | SK-OV-3 ovarian 92.8% | IGROV1 ovarian 88.6% | HS 578T breast 83.8% | NCI/ADR-RES ovarian 88.1%

CCN(CC)c1ccc(/C=N/NC(=O)c2ccc(S(N)(=O)=O)cc2)cc1
inactive: SR leukemia 14.1% | RPMI-8226 leukemia 34.3% | OVCAR-8 ovarian 14.6% | OVCAR-5 ovarian 46.7% | OVCAR-4 ovarian 30.4% | SK-OV-3 ovarian 35.5% | IGROV1 ovarian 19.9% | HS 578T breast 64.1% | NCI/ADR-RES ovarian 53.8%

Cc1ccc(CSC2=C(Cl)CN(c3ccc(Cl)cc3)C2=O)cc1
inactive: SR leukemia 74.1% | RPMI-8226 leukemia 92.8% | OVCAR-8 ovarian 105% | OVCAR-5 ovarian 106% | OVCAR-4 ovarian 107% | SK-OV-3 ovarian 117% | IGROV1 ovarian 115% | HS 578T breast 107% | NCI/ADR-RES ovarian 103%

C/C(=N\NC(N)=S)c1nnn(-c2ccc([N+](=O)[O-])cc2)c1C
inactive: SR leukemia 110% | RPMI-8226 leukemia 103% | OVCAR-8 ovarian 98.6% | OVCAR-5 ovarian 98.7% | OVCAR-4 ovarian 108% | SK-OV-3 ovarian 104% | IGROV1 ovarian 100% | HS 578T breast 96.3% | NCI/ADR-RES ovarian 98.8%

CCCCCCNC(=O)Oc1ccc(/C(=C(/C)c2ccc(OC)cc2)c2ccc(OCCN3CCCCCC3)cc2)cc1
active: SR leukemia -6.81% | RPMI-8226 leukemia -2.43% | HS 578T breast 9.93%
inactive: OVCAR-8 ovarian 41.8% | OVCAR-5 ovarian 61.1% | OVCAR-4 ovarian 47.1% | SK-OV-3 ovarian 66.1% | IGROV1 ovarian 47% | NCI/ADR-RES ovarian 48.2%

N#Cc1nc(-c2ccc(Cl)cc2)oc1N1CCC(S(=O)(=O)N2CCOCC2)CC1
inactive: SR leukemia 88.6% | RPMI-8226 leukemia 105% | OVCAR-8 ovarian 101% | OVCAR-5 ovarian 102% | OVCAR-4 ovarian 100% | SK-OV-3 ovarian 119% | IGROV1 ovarian 90.5% | HS 578T breast 105% | NCI/ADR-RES ovarian 100%

COc1cc2cc(Oc3ccc(NC(=O)Nc4ccc(F)c(C(F)(F)F)c4)cc3)c(C)nc2cc1OCCN(C)C
inactive: RPMI-8226 leukemia 80.2% | OVCAR-8 ovarian 102% | OVCAR-5 ovarian 137% | OVCAR-4 ovarian 112% | SK-OV-3 ovarian 116% | IGROV1 ovarian 101% | HS 578T breast 108% | NCI/ADR-RES ovarian 41.2%
active: SR leukemia 1.94%

Cc1ccc(OCc2occc2C(=O)N2CCOCC2)cc1
inactive: SR leukemia 104% | RPMI-8226 leukemia 97.7% | OVCAR-8 ovarian 113% | OVCAR-5 ovarian 102% | OVCAR-4 ovarian 103% | SK-OV-3 ovarian 109% | IGROV1 ovarian 104% | HS 578T breast 104% | NCI/ADR-RES ovarian 107%

O=C(N/N=C/c1cc2ccccc2nc1Cl)c1cc(-c2nc3ccccc3[nH]2)nc2ccccc12
inactive: SR leukemia 83.6% | RPMI-8226 leukemia 82.7% | OVCAR-8 ovarian 96.3% | OVCAR-5 ovarian 106% | OVCAR-4 ovarian 86.3% | SK-OV-3 ovarian 106% | IGROV1 ovarian 87.5% | HS 578T breast 108% | NCI/ADR-RES ovarian 93.3%

C/C(=N\NC(=O)Nc1ccccc1)c1nnn(-c2ccc([N+](=O)[O-])cc2)c1C
inactive: SR leukemia 100% | RPMI-8226 leukemia 102% | OVCAR-8 ovarian 102% | OVCAR-5 ovarian 112% | OVCAR-4 ovarian 105% | SK-OV-3 ovarian 109% | IGROV1 ovarian 112% | HS 578T breast 116% | NCI/ADR-RES ovarian 102%

COCCOc1ccc2ncc(C#Cc3cncc(C(=O)Nc4ccc(CN5CCN(C)CC5)c(C(F)(F)F)c4)c3)n2n1
active: SR leukemia 0.746% | IGROV1 ovarian 9.76% | HS 578T breast -13.3% | NCI/ADR-RES ovarian 3.81%
inactive: RPMI-8226 leukemia 23.4% | OVCAR-8 ovarian 24.4% | OVCAR-5 ovarian 21.8% | OVCAR-4 ovarian 43.2% | SK-OV-3 ovarian 24%

Cc1ncn(-c2ccc(/C=N/Nc3ccnc4cc(Cl)ccc34)cc2)c1C
inactive: OVCAR-5 ovarian 102% | SK-OV-3 ovarian 102% | IGROV1 ovarian 61.7%
active: SR leukemia -21.3% | RPMI-8226 leukemia -27.2% | OVCAR-8 ovarian -57.5% | OVCAR-4 ovarian -68.3% | HS 578T breast -16.1% | NCI/ADR-RES ovarian 8.02%

CC(=O)c1cc(C(=O)N2c3ccccc3Sc3ccccc32)n2c1ccc1ccccc12
inactive: SR leukemia 11% | RPMI-8226 leukemia 48.3% | OVCAR-8 ovarian 71.5% | OVCAR-5 ovarian 86.6% | OVCAR-4 ovarian 78.1% | SK-OV-3 ovarian 59.8% | IGROV1 ovarian 52.7% | HS 578T breast 55.1% | NCI/ADR-RES ovarian 35.9%

Nc1ccc(Nc2ncnc3sc4c(c23)CCN(Cc2ccccc2)C4)cc1
inactive: SR leukemia 82.9% | RPMI-8226 leukemia 94.3% | OVCAR-8 ovarian 99.3% | OVCAR-5 ovarian 107% | OVCAR-4 ovarian 96.8% | SK-OV-3 ovarian 113% | IGROV1 ovarian 101% | HS 578T breast 98.2% | NCI/ADR-RES ovarian 101%
